From the supplement of paper PMC10105736
Unmarked numbers belong to inactive results.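 Rule for the calls: active = MAPPIT score above the 99th percentile of random reference set scores in the same batch; inactive = at or below it.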

Tests used:
Assay in all cases: MAPPIT interaction score (arbitrary units); higher = stronger binary interaction signal, active = hit call of the paper
CG1316 = settings: MAPPIT configuration: N-N; pair source set: Curagen_high_conf
CG13058 = settings: pair source set: RRS
CG13901 = settings: MAPPIT configuration: N-N; pair source set: Finley_Y2H
CG5862 = settings: MAPPIT configuration: N-N; pair source set: Curagen_high_conf
RpLP1 = settings: MAPPIT configuration: N-N; pair source set: Curagen_low_conf
CG13510 = settings: MAPPIT configuration: N-N; pair source set: Lit-BS-16
CG13494 = settings: MAPPIT configuration: N-C; pair source set: screen_3
CG13843 = settings: MAPPIT configuration: N-C; pair source set: screen_3
Os-C = settings: MAPPIT configuration: N-N; pair source set: RRS
CG13560 = settings: MAPPIT configuration: N-N; pair source set: Finley_Y2H
CG13840 = settings: MAPPIT configuration: N-N; pair source set: Curagen_low_conf
CG5674 = settings: MAPPIT configuration: N-N; pair source set: screen_2
Klp98A = settings: MAPPIT configuration: N-N; pair source set: screen_1
Rpn13 = settings: MAPPIT configuration: N-N; pair source set: screen_2
CG13069 = settings: pair source set: RRS
DCTN1-p150 = settings: MAPPIT configuration: N-N; pair source set: Lit-BM-16
ctp = settings: pair source set: Lit-BM-16
CG13476 = settings: MAPPIT configuration: N-N; pair source set: Lit-BS-16
CG9795 = settings: MAPPIT configuration: N-N; pair source set: Curagen_high_conf
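Note: HEK293T cells with Epo stimulation, STAT-responsive firefly luciferase reporter, fold induction versus unstimulated cells divided by the larger fold induction of two negative controls lacking either bait or prey.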

B1: poly (protein)
chain: MATSVLLACGLNEQKLPGFVHISEESNVDASFLISCVLGQRLRISNAGTLLVCLQHHYQHYFNAGMRLGYNTNIFQGKTLGVIDVLSDMAGEGLASKWLTNTEGQTLTDQLVEDIRAQVERNYASRNSYTVLIDNLSILFNLGASKLQVQQFCQDLAALGKEREKLTVITKLSNSDIYQLTDNNVAKLGQVRIQVLRLKSGVFREVDGKLLIERVLDEGNYACEETRKEVLYKVNDRNVKVFAPGEIGVKV
- MAPPIT interaction score (CG1316): 0.569

B2: Fdx2 (protein)
chain: MLVINSCRAASRLALRSLNLRSPIATRTFSTGLALKTKDVVNITFVRANGDKIKTSGKVGDSLLDVVVNNNVDLDGFGACEGTLTCSTCHLIFKTSDFEKLPDKPGDEELDMLDLAYELTDTSRLGCQITLSKDMEGLEVHVPSTINDARAA
- MAPPIT interaction score (CG13058; MAPPIT configuration: N-C): 0.365
- MAPPIT interaction score (CG13058; MAPPIT configuration: N-N): 0.0953

B3: Ufl1 (protein)
chain: MGSDWDEIKRLAADFQKAQLTSTLQKLSERNCVEIVTLLLEKQMLEVVFTNDGKEYITPDHLEREIQDELYVNGGRANLVEVSKTLNVDLSRIELLAERISAENQSVHLVLGQLIDEDYISHIAQEINEKLVQRGEVSISELASQFDLPSDFLQHDVVEKHLGKIIKGRQDASNPRVFFTQAYIQRCKAKIRGALAAITRPINVAVILQKIGVQEKIFYSLLDEIAPAGQVTSKQANSQYVPHIYAKTQADWVNSFYKQNSFLEYDAIQKLGISDAKSYIRKQFPNEEFLYLKRVALGARLVELTVVTALNECSATKQYLDLTTILPSNLSEEDIEEVFSTIMAQKHSNPSNFVYLDGIVFSQPYLAQLVQPCQALAESQAKAAIDGGVYQQYIVEKTLAQKGNVSTQELEDEGKVDKRDERRKKASSGKAGGGAQGRETKTKSTKKHQRGKAAAQFDSDDEDDAQQGSRGGGGASKKAVKPLELVKTADIVKLITASLEEEGLEHLSKSIASLYTNQFNQTALARAQELFEATPQTNRRQTHAAIQDRINTLLIDIRLYEKGLKLFPQDTQTQLVKYLLKSLGNEICNELSLYVASECNLTVKNTNLNVDQRNKLAQECEAQYRAALLEQNKALNKSIDDFELATETVLKTCSMIIKKVDKKKDRLLIADHKKKLQKQLLECNEPALLLHLAALILFTTITGSILHASGKFVSAILQHIRGSLNEDQNALLLRYHDLVLQVLQAIPDSNESKLANEHLQTMQNQVVELAQNFSRASISKAD
- MAPPIT interaction score (CG13901): 1.55
- MAPPIT interaction score (CG5862): -0.395
- MAPPIT interaction score (RpLP1): -0.273

B4: Grip75 (protein)
chain: MIHDLLLACRSHNPEQLGIKAFNETTVIDQFIHPCEREIFMDIIKIIKVYQEVEQFTHSSGRKSDTHGELPDSLHGYYLLNLAKGIEMALEEYYAEIGRLEKYCLGNERNSLSYVYNALYAKFPLLVFMRNLITEIHVLNLRGCVLLHNLHQQCEHGDIQLEKAIKIIMKPVKNAFFSSLAHWLLFGVIDDVHSEFFIKFTPTDAVDGSSFSKSATCSLLSAEKNPEDYIWQYEVNMSQLPGFFSIVLAEKVLFVGQTVLVFKMGRNVKVKNKTDPLAAKLAELDSDDIYQLWSGRESEFFKMVVDLSNEDTINVFRLEKVIIDIKNYVSARLSEIAVNEVDLERQMGLIKDFFLLGRGEFYLEFCSQMVGTMETYREERFKNVTRSFELAATVTGITDDLDKFSLICQRSTSEPDDTSDFNFLQGLSLKYEYEWPLNLLFSPTTIERYNNIFRFLLIIRTYQYEIQRVWAKQTWRAKSAKDVPPNNKIITLRNYLMFFLNNMQYYIQVDVLESQFGILMNVIKSRSDFEVIQRAHTVFLANVLSHCFLLNESETQLNVTGSQNRNPIYGTLLKLFGICEKFAHMTQTKDPSDDLEDEVDQLNESFGVQIASLIQLLVDVKSASCLGPLSQLLLRLDFNCWFSASHNTSA
- MAPPIT interaction score (CG13510): 0.427

B5: CG5021 (protein)
chain: MASATVRNVPLLDDDTIPFGEEDEMRDPSRAGQKYTHPYVTFFHLFFRGAAILIYMFCGWFSDSFITSFVFVVLFLSADFWTVKNISGRLLVGLRWWNYVDDDGVSHWVFESKNSESYQSRVNKNEQRIFWLGLILCPVFWGLFFLFALFGLKFKWLLLVMIAIALNAANLYGYVKCNYGANKDLNSAATDFVKTQFFKNAVDIMTRPSGAPPPTNVRPTGVV
- MAPPIT interaction score (CG13494): 0.956

B6: Dpit47 (protein)
chain: MKQMAAQKAWTDEERLELAAQLDAELDAFIDGLEKKRYEEGWPEDRWQEEMDKHPFFMKRAPQPGDDVHPMFEGLQKLKYDPEENTRDELALNYKEDGNFYMKHKKFRMAIYSFTEGIKTKTDNPDVLAVLYNNRSAAHFFIKNYRSSLSDAQRALFYKPDYTKARWRSAQCAYELERFDLCTQMCEELLEVDVDNEVAIALLHKNKMKKLEIERNQRKEAAEAKRRLTRFHRLRDAIEQRAIKFDDQKVGKKDVLSEELLYPKFLPLEDHPVHLDEDGSTLIWPAAFSYPEFLYSDFYQQLPETTTMRDCLATLLTEKLPYDKAHNYRLGNVHVYYENRKVGCVHKVDEEKQLAEIIAEKGFFVSGGALLFYVVHKDSRVEQEFINERRRPMVYS
- MAPPIT interaction score (CG13843): 3.75 (active)
- MAPPIT interaction score (Os-C): 1.52

B7: Treh (protein)
chain: MFKLPTISLLLVSWSCLVALSQAKTYSLPDLTTDYNNAIPVDEEEAQDPFASCKIYCEGNLLHTIQTAVPKLFADSKTFVDMKLNNSPDKTLEDFNAMMEAKNQTPSSEDLKQFVDKYFSAPGTELEKWTPTDWKENPSFLDLISDPDLKQWGVELNSIWKDLGRKMKDEVSKNPEYYSIIPVPNPVIVPGGRFIEFYYWDSYWIIRGLLYSQMFDTARGMIENFFSIVNRFGFIPNGGRVYYHGRSQPPLLTGMVKSYVDFTNDDKFAIDALDTLEHEFEFFVNNHNVTVKNHSLCVYRDSSSGPRPESYREDVETGEEFPTDEAKELHYSELKAGAESGMDFSSRWFISPTGTNDGNRSALSTTSIVPVDLNAYLYWNAKLIAEFHSKAGNTKKVTEYETKAEKLLLGIQEVLWNEEAGVWLDYDMINQKPRDYYTPTNLSPLWVKAFNISESEKISASVMAYIERNKLDSFPGGVPNTLSYTGEQWDAPNVWAPMQYILVEGLNNLNTPEAKNMSLKWATRWVKTNFAAFSKDRHMYEKYNADEFGVGGGGGEYEVQTGFGWSNGVIIEWLSKHGRDISIGSGCGCLAGEKRQ
- MAPPIT interaction score (CG13560): -0.19

B8: sina (protein)
chain: MSNKINPKRREPTAAAAGAGATGVATNTSTSTGSSSAGNTSSANTSSSSSSSLSSAGGGDAGMSADLTSLFECPVCFDYVLPPILQCSSGHLVCVSCRSKLTCCPTCRGPLANIRNLAMEKVASNVKFPCKHSGYGCTASLVYTEKTEHEETCECRPYLCPCPGASCKWQGPLDLVMQHLMMSHKSITTLQGEDIVFLATDINLPGAVDWVMMQSCFGHHFMLVLEKQEKYDGHQQFFAIVQLIGSRKEAENFVYRLELNGNRRRLTWEAMPRSIHEGVASAIHNSDCLVFDTSIAQLFADNGNLGINVTISLV
- MAPPIT interaction score (CG13840): -0.135
- MAPPIT interaction score (CG5674): -0.0161
- MAPPIT interaction score (Klp98A): 0.0642
- MAPPIT interaction score (Rpn13): 0.72

B9: sw (protein)
chain: MDRKAELERKKAKLAALREEKDRRRREKEIKDMEEAAGRIGGGAGIDKDQRKDLDEMLSSLGVAPVSEVLSSLSSVNSMTSDNSNTQTPDASLQATVNGQSGGKKQPLNLSVYNVQATNIPPKETLVYTKQTQTTSTGGGNGDVLSCHSSPLSGYMEDWWRPRKAHATDYYDEYNLNPGLEWEDEFTDDEESSLQNLGNGFTSKLPPGYLTHGLPTVKDVAPAITPLEIKKETEVKKEVNELSEEQKQMIILSENFQRFVVRAGRVIERALSENVDIYTDYIGGGDSEEANDERSHARLSLNRVFYDERWSKNRCITSMDWSTHFPELVVGSYHNNEESPNEPDGVVMVWNTKFKKSTPEDVFHCQSAVMSTCFAKFNPNLILGGTYSGQIVLWDNRVQKRTPIQRTPLSAAAHTHPVYCLQMVGTQNAHNVISISSDGKLCSWSLDMLSQPQDTLELQQRQSKAIAITSMAFPANEINSLVMGSEDGYVYSASRHGLRSGVNEVYERHLGPITGISTHYNQLSPDFGHLFLTSSIDWTIKLWSLKDTKPLYSFEDNSDYVMDVAWSPVHPALFAAVDGSGRLDLWNLNQDTEVPTASIVVAGAPALNRVSWTPSGLHVCIGDEAGKLYVYDVAENLAQPSRDEWSRFNTHLSEIKMNQSDEV
- MAPPIT interaction score (CG13069; MAPPIT configuration: N-C): -0.364
- MAPPIT interaction score (CG13069; MAPPIT configuration: N-N): 0.421
- MAPPIT interaction score (DCTN1-p150): 1.87
- MAPPIT interaction score (ctp; MAPPIT configuration: N-C): 1.37
- MAPPIT interaction score (ctp; MAPPIT configuration: N-N): 1.75

B10: Nin (protein)
chain: MEVSADPYEQKLYQMFRSCETQCGLLDEKSLLKLCSLLELRDQGSALIASLGGSHQLGVSFGQFKEALLNFLGSEFDGNTSSGFIERSLVITDEPLNNTYIESPPESSDREVSPKLVVGTKKYGRRSRPQQGIYELSVTDSDNTDEDQLQQQQNQRSLNGCDELGVQVQRSSSQSDLPGSRRLRSVHTSGSKLKRCASLPARRKMNSNTTGATTSPTAAAKLKQLSIQSQAQHSSSVESLDTVTPQQLETISVHSIMEAWELASIPNTRNLLHVLGFDEEEEVNLQQLTKALEEELRGIDGDHEQSNMLRALAALQATELGNYRLAYRQQHEENLKLRADNKAANQRVALLAVEVDERHASLEDNSKKQVQQLEQRHASMVREITLRMTNDRDHWTSMTGKLEAQLKSLEQEEIRLRTELELVRTENTELESEQQKAHIQITELLEQNIKLNQELAQTSSSIGGTPEHSPLRPRRHSEDKEEEMLQLMEKLAALQMENAQLRDKTDELTIEIESLNVELIRSKTKAKKQEKQEKQEDQESAATATKRRGDSPSKTHLTEESPRLGKQRKCTEGEQSDASNSGDWLALNSELQRSQSQDEELTSLRQRVAELEEELKAAKEGRSLTPESRSKELETSLEQMQRAYEDCEDYWQTKLSEERQLFEKERQIYEDEQHESDKKFTELMEKVREYEEQFSKDGRLSPIDERDMLEQQYSELEAEAAQLRSSSIQMLEEKAQEISSLQSEIEDLRQRLGESVEILTGACELTSESVAQLSAEAGKSPASSPISYLWLQSTIQEPAKSLADSKDEATASAIELLGGSPSHKTASRNNLTTSETSIFSTTPFESSQSGPSPTNSGNSNAYGANPGPAPISKPKRSQSPQQAAASEGEIADCETSSTASGKSFESNSKTSCLSHEKCSSPSALKEELKRLKFFELSLKEQIKDLSLQRDGLVMELQQLQEARPVLEKAYARTTHPTLQQRLNQLELRNRHLQNVIKQQQHYTESLMQQSWRQHQVELNDLHSRIETQGVLLADQTQRLQSADILVKDLYVENSHLTATVQRLEQQRARVNLIHQQQQQQRLVGGGLPGMP
- MAPPIT interaction score (CG13476): 0.125
- MAPPIT interaction score (CG9795): 4.19 (active)
